Drawing on PubChem BioAssay (NCI), this text covers growth inhibition for 9 molecules.

The panel holds about 79,000 compounds, 15% with a hit somewhere; the sample as a whole holds those more often. Unmarked numbers belong to inactive results. The source made the active and inactive calls. No stated cut-off is given here; in the data, active means growth inhibition above about 70%; inactive means the rest.

Assay [1] can be described thus: NCI Yeast Anticancer Drug Screen. Data for the rad50 strain (AID 155).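 Further: 0% = growth of vehicle-only cultures of the same strain.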 To be noted: S. cerevisiae rad50 strain growth inhibition, active compounds read high. The essentials: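 Readout: growth inhibition relative to vehicle-treated cultures. Compound exposure was carried out in a genetically defined yeast strain deficient in DNA damage repair.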
The nature of assay [2]: NCI Yeast Anticancer Drug Screen. Data for the mec2-1 strain (AID 157). To be noted: S. cerevisiae mec2-1 strain, active compounds read high. A digest of the protocol: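 Yeast mec2-1 mutant treated with compound. Readout: growth inhibition vs vehicle controls.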
A short description of assay [3]: NCI Yeast Anticancer Drug Screen. Data for the sgs1 mgt1 strain (AID 161).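 Further: 0% = growth of cultures given vehicle only.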 The conditions noted are these: S. cerevisiae sgs1 mgt1 strain, active compounds read high. A digest of the protocol: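 Inhibition of yeast growth, normalised to vehicle-treated controls, is reported for a strain bearing genetic alterations in DNA damage repair.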
Assay [4] can be described thus: NCI Yeast Anticancer Drug Screen. Data for the cln2 rad14 strain (AID 165).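 Further: 0% = growth equal to vehicle treated cultures.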 The conditions noted are these: S. cerevisiae cln2 rad14 strain, active compounds read high. A digest of the protocol:
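cln2 rad14 yeast strain; compound exposure; growth inhibition read vs vehicle controls.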

Assay [5] is described as follows: NCI Yeast Anticancer Drug Screen. Data for the bub3 strain (AID 167). The conditions noted are these: S. cerevisiae bub3 mutant strain, active compounds read high. A digest of the protocol:
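Readout: yeast growth inhibition, expressed relative to vehicle-only wells. The test organism is a mutant strain from a panel with lesions in DNA repair or checkpoint genes.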

Assay [6] can be described thus: NCI Yeast Anticancer Drug Screen. Data for the mlh1 rad18 strain (AID 175). The conditions noted are these: S. cerevisiae mlh1 rad18 strain growth inhibition, active compounds read high. A digest of the protocol:
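Yeast w/ defined DNA-repair lesions; compound exposure; growth vs vehicle controls → % inhibition.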

Where [7] appears, read: at 5.0 µM (retest, dose inferred, filed as 0.5).
[8] abbreviates: at 50.0 µM (retest, dose inferred, filed as 5.0).

Turning to `COc1ccc2c(c1)[n+]([O-])c(-c1ccc(C)cc1)c(N)[n+]2[O-]`, the growth inhibition in assay [1] (setting [7]) was 17%; in assay [1] (setting [8]) it was 98% (active); in assay [1] (at 50.0 µM), 99.4% (active); in assay [2] (setting [7]), 22%; in assay [2] (setting [8]), 99% (active); in assay [2] (at 50.0 µM) it was 99.5% (active). Moreover, the growth inhibition was 38% in assay [3] (setting [7]); 100% (active) in assay [3] (setting [8]); 99.3% (active) in assay [3] (at 50.0 µM); 34% in assay [4] (setting [7]); 96% (active) in assay [4] (setting [8]); 98.8% (active) in assay [4] (at 50.0 µM). Further, the growth inhibition is 75% (active) in assay [5] (setting [7]); 99% (active) in assay [5] (setting [8]); 99.4% (active) in assay [5] (at 50.0 µM); 63% in assay [6] (setting [7]); 98% (active) in assay [6] (setting [8]); 99.2% (active) in assay [6] (at 50.0 µM).
For the molecule `Cc1c(N=Nc2ccccc2Cl)c(-c2ccccc2)nn1C(=S)S`, the growth inhibition is 16% in assay [1] (setting [7]); 90% (active) in assay [1] (setting [8]); 96.2% (active) in assay [1] (at 50.0 µM); -1% in assay [2] (setting [7]); 91% (active) in assay [2] (setting [8]); 98.2% (active) in assay [2] (at 50.0 µM). Moreover, the growth inhibition in assay [3] (setting [7]) is 4%; in assay [3] (setting [8]), 95% (active); in assay [3] (at 50.0 µM) it was 97.8% (active); in assay [4] (setting [7]) it was -2%; in assay [4] (setting [8]), 92% (active); in assay [4] (at 50.0 µM), 97.3% (active). Further, the growth inhibition was -3% in assay [5] (setting [7]); 85% (active) in assay [5] (setting [8]); 97.3% (active) in assay [5] (at 50.0 µM); -2% in assay [6] (setting [7]); 93% (active) in assay [6] (setting [8]); 97.8% (active) in assay [6] (at 50.0 µM).
For the molecule `CCOc1ccccc1NC(=O)/C(Cl)=C(\Cl)C(=O)O`, the growth inhibition in assay [1] (setting [7]) was 100% (active); in assay [1] (setting [8]), 99% (active); in assay [1] (at 50.0 µM), 99% (active); in assay [2] (setting [7]) it was 100% (active); in assay [2] (setting [8]), 100% (active); in assay [2] (at 50.0 µM) it was 98.3% (active). Further, the growth inhibition is 100% (active) in assay [3] (setting [7]); 100% (active) in assay [3] (setting [8]); 95.2% (active) in assay [3] (at 50.0 µM); 100% (active) in assay [4] (setting [7]); 99% (active) in assay [4] (setting [8]); 56.8% in assay [4] (at 50.0 µM). Further, the growth inhibition is 100% (active) in assay [5] (setting [7]); 100% (active) in assay [5] (setting [8]); 64.4% in assay [5] (at 50.0 µM); 100% (active) in assay [6] (setting [7]); 100% (active) in assay [6] (setting [8]); 76% (active) in assay [6] (at 50.0 µM).
With `O=C(CN1CCCCC1)CC(O)(C(F)(F)F)C(F)(F)F`, the growth inhibition in assay [1] (setting [7]) was 29%; in assay [1] (setting [8]), 39%; in assay [1] (at 50.0 µM), 5.85%; in assay [2] (setting [7]) it was 20%; in assay [2] (setting [8]), 33%; in assay [2] (at 50.0 µM) it was 8.45%. Further, the growth inhibition was 10% in assay [3] (setting [7]); 20% in assay [3] (setting [8]); 6.25% in assay [3] (at 50.0 µM); 2% in assay [4] (setting [7]); 50% in assay [4] (setting [8]); 15.6% in assay [4] (at 50.0 µM). Moreover, the growth inhibition in assay [5] (setting [7]) is 11%; in assay [5] (setting [8]) it was 23%; in assay [5] (at 50.0 µM), 7.5%; in assay [6] (setting [7]), 31%; in assay [6] (setting [8]), 34%; in assay [6] (at 50.0 µM), 77.3% (active).
With `COc1ccc2c(c1)CN1C(CCC3c4ccccc4NC31)C2` (configuration not stated), the growth inhibition in assay [1] (setting [7]) was -17%; in assay [1] (setting [8]) it was 16%; in assay [1] (at 50.0 µM), 88.5% (active); in assay [2] (setting [7]), -5%; in assay [2] (setting [8]), 11%; in assay [2] (at 50.0 µM), 72.3% (active). Besides, the growth inhibition was -5% in assay [3] (setting [7]); 30% in assay [3] (setting [8]); 86.7% (active) in assay [3] (at 50.0 µM); 26% in assay [4] (setting [7]); 11% in assay [4] (setting [8]); 51.3% in assay [4] (at 50.0 µM). The growth inhibition in assay [5] (setting [7]) was -35%; in assay [5] (setting [8]), 13%; in assay [5] (at 50.0 µM) it was 61.6%; in assay [6] (setting [7]) it was -12%; in assay [6] (setting [8]), 27%; in assay [6] (at 50.0 µM) it was 90.5% (active).
In the case of `CCN(CC)C(=O)N1CCN(c2cccc(Cl)c2)CC1`, the growth inhibition in assay [1] (setting [7]) is 4%; in assay [1] (setting [8]), 58%; in assay [1] (at 50.0 µM), 74% (active); in assay [2] (setting [7]), 0%; in assay [2] (setting [8]), 84% (active); in assay [2] (at 50.0 µM), 91.2% (active). Also, the growth inhibition in assay [3] (setting [7]) was 5%; in assay [3] (setting [8]), 85% (active); in assay [3] (at 50.0 µM) it was 90.2% (active); in assay [4] (setting [7]), 1%; in assay [4] (setting [8]), 50%; in assay [4] (at 50.0 µM), 93% (active). The growth inhibition is 4% in assay [5] (setting [7]); 73% (active) in assay [5] (setting [8]); 85.7% (active) in assay [5] (at 50.0 µM); 2% in assay [6] (setting [7]); 76% (active) in assay [6] (setting [8]); 90.6% (active) in assay [6] (at 50.0 µM).
For `O=C(Oc1cc([N+](=O)[O-])ccc1Cl)Oc1cc([N+](=O)[O-])ccc1Cl`, the growth inhibition is -6% in assay [1] (setting [7]); 97% (active) in assay [1] (setting [8]); 97.5% (active) in assay [1] (at 50.0 µM); 0% in assay [2] (setting [7]); 99% (active) in assay [2] (setting [8]); 99.5% (active) in assay [2] (at 50.0 µM). Moreover, the growth inhibition was -7% in assay [3] (setting [7]); 99% (active) in assay [3] (setting [8]); 98.6% (active) in assay [3] (at 50.0 µM); 0% in assay [4] (setting [7]); 98% (active) in assay [4] (setting [8]); 97.9% (active) in assay [4] (at 50.0 µM). The growth inhibition was -9% in assay [5] (setting [7]); 98% (active) in assay [5] (setting [8]); 98.8% (active) in assay [5] (at 50.0 µM); -5% in assay [6] (setting [7]); 98% (active) in assay [6] (setting [8]); 98.6% (active) in assay [6] (at 50.0 µM).
As for `CCCCCC(C1SC(=S)NC1=O)C1SC(=S)NC1=O` (configuration not stated), the growth inhibition in assay [1] (setting [7]) is 1%; in assay [1] (setting [8]) it was -3%; in assay [1] (at 50.0 µM) it was 96.8% (active); in assay [2] (setting [7]), 2%; in assay [2] (setting [8]) it was 1%; in assay [2] (at 50.0 µM), 93.2% (active). Further, the growth inhibition is 5% in assay [3] (setting [7]); 6% in assay [3] (setting [8]); 95% (active) in assay [3] (at 50.0 µM); -1% in assay [4] (setting [7]); -1% in assay [4] (setting [8]); 83% (active) in assay [4] (at 50.0 µM). Further, the growth inhibition in assay [5] (setting [7]) is 0%; in assay [5] (setting [8]), 0%; in assay [5] (at 50.0 µM), 97.6% (active); in assay [6] (setting [7]), 0%; in assay [6] (setting [8]) it was 3%; in assay [6] (at 50.0 µM), 81.8% (active).
On to `COc1cccc2c1C(=O)c1c(O)c3c(c(O)c1C2=O)C[C@@](O)(/C(C)=N/NS(C)(=O)=O)C[C@@H]3OC1CC(N)C(O)C(C)O1` (some centres not stated), for which the growth inhibition in assay [1] (setting [7]) is 42%; in assay [1] (setting [8]), 94% (active); in assay [1] (at 50.0 µM), 95.2% (active); in assay [2] (setting [7]) it was 18%; in assay [2] (setting [8]), 80% (active); in assay [2] (at 50.0 µM), 81.3% (active). Moreover, the growth inhibition in assay [3] (setting [7]) is 12%; in assay [3] (setting [8]) it was 77% (active); in assay [3] (at 50.0 µM) it was 94.2% (active); in assay [4] (setting [7]) it was 15%; in assay [4] (setting [8]) it was 52%; in assay [4] (at 50.0 µM), 70% (active). Besides, the growth inhibition in assay [5] (setting [7]) is 12%; in assay [5] (setting [8]), 91% (active); in assay [5] (at 50.0 µM), 90.5% (active); in assay [6] (setting [7]) it was 14%; in assay [6] (setting [8]), 89% (active); in assay [6] (at 50.0 µM), 91.6% (active).
